In the supplement of paper PMC3334620:
In all, about 33,000 sequences were measured (“E-score (-0.5 to 0.5)”: median about -0.04, highest 2% from about 0.36 on). Many of the other results were omitted from the sample, so the highest values are more common in it than they were.

molecular target: T1, Hmlalpha2 (UniProt P0CY09); assay: PBM E-score (8-mer binding enrichment) (E-score (-0.5 to 0.5)); higher = stronger / more preferred TF binding; details: protein concentration: 200 nM; construct: GST-full length
T1 sequence: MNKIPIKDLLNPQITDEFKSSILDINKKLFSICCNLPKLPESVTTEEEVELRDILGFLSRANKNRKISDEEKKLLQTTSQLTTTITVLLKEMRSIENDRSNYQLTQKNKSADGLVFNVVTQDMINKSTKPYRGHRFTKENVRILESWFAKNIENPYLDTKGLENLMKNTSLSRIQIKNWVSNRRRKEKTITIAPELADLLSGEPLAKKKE
In short: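 Using PURExpress in vitro transcription/translation, GST-tagged yeast transcription factors were made in full-length or DNA-binding-domain form. These were applied at about 100-200 nM to double-stranded universal all-10-mer Agilent arrays, and bound protein was detected with fluorescent anti-GST. Scans were normalised with masliner before the Universal PBM Analysis Suite assigned E-scores to ungapped eight-base words pooled with their reverse complements.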

Compared with CGGAGGGC, CACATGAG is higher in “PBM E-score” value: -0.293 for the first, 0.0365 for the second.

First: AACATGAT
Second: ACCATGAT
The “PBM E-score” value of the first is higher: 0.439 for the first, -0.0585 for the second.

Compared with AACATGAC, CACATGAC is lower in “PBM E-score” value: 0.425 for the first, 0.267 for the second.

First: AACATGAG
Second: AGCATGAT
The “PBM E-score” value of the first is higher: 0.379 for the first, 0.0873 for the second.

Going from AGCATGAG to GACATGAC, the “PBM E-score” value rises from 0.0355 to 0.29.

Compared with GAGTAGAC, CTGGAACC is lower in “PBM E-score” value: -0.0398 for the first, -0.109 for the second.

Compared with CTGCCTTA, ACGAGCCA is higher in “PBM E-score” value: -0.206 for the first, 0.0562 for the second.

Going from AGAGATAG to ATTGAGAA, the “PBM E-score” value rises from -0.0703 to 0.142.

Compared with TCCTCGCA, CTTCACCA is lower in “PBM E-score” value: -0.204 for the first, -0.283 for the second.

Going from GTCGCGTA to CTCGCGTA, the “PBM E-score” value falls from 0.414 to 0.22.

Going from ATCGCGTC to CGCGCGTA, the “PBM E-score” value rises from 0.216 to 0.283.

Compared with GTCGCGGA, CTTGCGTA is higher in “PBM E-score” value: -0.252 for the first, 0.286 for the second.

Compared with ATTGCGTA, GGCGCGTA is lower in “PBM E-score” value: 0.296 for the first, 0.255 for the second.

First: ATCGCGTA
Second: AGCGCGTA
The “PBM E-score” value of the first is lower: 0.368 for the first, 0.388 for the second.

First: GTTGCGTA
Second: ATCGCGTG
The “PBM E-score” value of the first is higher: 0.378 for the first, 0.192 for the second.

First: GTCGCCAC
Second: GTTTGACA
The “PBM E-score” value of the first is lower: -0.316 for the first, 0.303 for the second.

Going from AGGAAGAT to ATGACGCC, the “PBM E-score” value rises from -0.192 to -0.105.

Going from ATGGAGAG to CCCTTTAC, the “PBM E-score” value rises from -0.115 to 0.134.

Compared with ATACTCCG, AAATTGCC is lower in “PBM E-score” value: -0.0161 for the first, -0.0531 for the second.

Going from CTTTCTTC to CAATCGGC, the “PBM E-score” value falls from -0.09 to -0.156.

Compared with CAGCCACA, ACCAGAGA is lower in “PBM E-score” value: -0.111 for the first, -0.144 for the second.

Compared with ACCTAAAC, CCTAGCGC is lower in “PBM E-score” value: 0.098 for the first, -0.102 for the second.

First: ATCGACCG
Second: CATAACAA
The “PBM E-score” value of the first is lower: -0.223 for the first, 0.323 for the second.

Going from GATAACAA to AATAACCT, the “PBM E-score” value falls from 0.324 to 0.104.

First: GCTAACAC
Second: CATAACAC
The “PBM E-score” value of the first is lower: 0.366 for the first, 0.397 for the second.

Compared with ACTAACAC, GCTAACAA is lower in “PBM E-score” value: 0.293 for the first, 0.164 for the second.

Going from AATAACAT to GATAACAC, the “PBM E-score” value falls from 0.412 to 0.39.

Going from CATAACAG to AGTAACAT, the “PBM E-score” value rises from 0.174 to 0.295.

Going from GATAACGC to ACAACCAT, the “PBM E-score” value rises from 0.199 to 0.278.

First: CCTACAAA
Second: ATCTGAGC
The “PBM E-score” value of the first is higher: 0.0287 for the first, -0.0204 for the second.

First: AGCTAACG
Second: AGGGTACG
The “PBM E-score” value of the first is higher: 0.117 for the first, 0.0138 for the second.

First: AGATAGAA
Second: TATCCTAA
The “PBM E-score” value of the first is lower: -0.166 for the first, 0.00317 for the second.

Going from GGACCTTA to AATAACAA, the “PBM E-score” value rises from -0.238 to 0.267.

First: AATAACAC
Second: AATAACAG
The “PBM E-score” value of the first is higher: 0.396 for the first, 0.307 for the second.

Compared with GGAATACA, GGAATACC is lower in “PBM E-score” value: 0.431 for the first, -0.0768 for the second.

Compared with CGAATACG, GGAATAGA is lower in “PBM E-score” value: 0.259 for the first, -0.0449 for the second.

Going from ACAATACA to CGAATACA, the “PBM E-score” value rises from 0.326 to 0.39.

First: TGAATACA
Second: CCAATACA
The “PBM E-score” value of the first is higher: 0.397 for the first, 0.313 for the second.

Compared with TGGATACA, CGAATACC is lower in “PBM E-score” value: 0.17 for the first, -0.0493 for the second.

Compared with TCAATACA, TGAATAAA is lower in “PBM E-score” value: 0.372 for the first, 0.245 for the second.

Compared with GTAAGTAC, CACTAGGA is lower in “PBM E-score” value: 0.234 for the first, -0.225 for the second.

Going from AGAGGTCC to AGCTGCAA, the “PBM E-score” value rises from -0.273 to -0.227.

First: AACCTCAA
Second: AGTTTGCG
The “PBM E-score” value of the first is higher: 0.0617 for the first, -0.0236 for the second.

Compared with ACTATCTG, CTATGAAG is higher in “PBM E-score” value: -0.156 for the first, -0.149 for the second.

Compared with CGATCCGA, AGCGGCTA is higher in “PBM E-score” value: -0.256 for the first, -0.0688 for the second.

First: ACTCTACT
Second: TAAATACA
The “PBM E-score” value of the first is lower: 0.0373 for the first, 0.434 for the second.

First: AGAATACG
Second: AGAATACC
The “PBM E-score” value of the first is higher: 0.192 for the first, 0.0773 for the second.

First: AAAATACA
Second: GAAATACA
The “PBM E-score” value of the first is lower: 0.334 for the first, 0.346 for the second.

First: AGAATACA
Second: CATGTAAG
The “PBM E-score” value of the first is lower: 0.366 for the first, 0.47 for the second.

Compared with GATGTAAC, CCTGTAAC is lower in “PBM E-score” value: 0.215 for the first, 0.093 for the second.

Going from AATGTAAG to CCTGTAAG, the “PBM E-score” value falls from 0.294 to -0.00273.

First: CATGTAAC
Second: CGAGATCG
The “PBM E-score” value of the first is higher: 0.456 for the first, -0.0661 for the second.

Going from GCATGCGA to AAACCACC, the “PBM E-score” value falls from 0.0698 to -0.166.

Going from AGAGCCGA to GTGTTGTA, the “PBM E-score” value rises from -0.106 to 0.382.

ATGTTGTA was tested, and the “PBM E-score” value was 0.406.
